The panel holds about 83,000 compounds, 20% with a hit somewhere; the sample as a whole holds those more often.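 Cells were grown in 96-well plates and exposed to the test compound at a single concentration for 48 hours; results are reported as percent growth, with values below 10 considered active.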 Unmarked numbers belong to inactive results. The source made the active and inactive calls.
Legend:
Test in all cases: NCI-60 one-dose screen, 48 h (100 = growth as untreated, 0 = no growth, -100 = all killed)
Conditions in all cases: 10 µM
[1] = tested on: BT-549 breast
[2] = tested on: MDA-MB-435 melanoma
[3] = tested on: SW-620 colon
[4] = tested on: MCF7 breast
[5] = tested on: HCT-116 colon
[6] = tested on: HCC-2998 colon
[7] = tested on: KM12 colon

## O=C(Nc1ccc(CO)cc1)c1ccccc1Nc1ccnc(C(F)(F)F)c1
[1]
  growth: 104%
[2]
  growth: 106%
[3]
  growth: 105%
[4]
  growth: 97.1%
[5]
  growth: 101%
[6]
  growth: 106%
[7]
  growth: 99.4%

## CCCCCCN(CCCCCC)CC(O)c1ccc2c3c(cccc13)CC2 (centres undefined)
[1]
  growth: 62.8%
[2]
  growth: 42.9%
[3]
  growth: 19.2%
[4]
  growth: 54.2%
[5]
  growth: 17.4%
[6]
  growth: 20.3%
[7]
  growth: 58%

## O=C(Nc1cccc(-n2cc(-c3ccncc3)c(-c3ccc(O)c(Cl)c3)n2)c1)Nc1cccc(C(F)(F)F)c1
[1]
  growth: 13.3%
[2]
  growth: -35.3% (active)
[3]
  growth: 13.2%
[4]
  growth: -6.1% (active)
[5]
  growth: 5.24% (active)
[6]
  growth: 20.4%
[7]
  growth: -14.7% (active)

## c1ccc(CO[C@H]2CO[C@H]3[C@@H]2OC[C@H]3OCc2ccccc2)cc1
[1]
  growth: 104%
[2]
  growth: 115%
[3]
  growth: 107%
[4]
  growth: 101%
[5]
  growth: 105%
[6]
  growth: 98%
[7]
  growth: 103%

## COc1ccc(S(=O)(=O)Nc2c(/C=C\c3cc(OC)c(OC)c(OC)c3)ccc(OC)c2O)cc1
[1]
  growth: 40.6%
[2]
  growth: -39.4% (active)
[3]
  growth: 23.4%
[4]
  growth: 10.9%
[5]
  growth: -6.66% (active)
[6]
  growth: 13.3%
[7]
  growth: -4.97% (active)

## COc1ccc(-n2c(SCc3cc(OC)c(OC)c(OC)c3)nc3ccc(C)cc3c2=O)cc1
[1]
  growth: 71.5%
[2]
  growth: -4.51% (active)
[3]
  growth: 49.3%
[4]
  growth: 24.8%
[5]
  growth: 35%
[6]
  growth: 75.7%
[7]
  growth: 35.4%

## Cc1cc(N(CCCNc2ccnc3cc(Cl)ccc23)Cc2ccc3c(c2)OCO3)nc(N2CCCCC2)n1
[1]
  growth: -24% (active)
[2]
  growth: -74.6% (active)
[3]
  growth: -39.4% (active)
[4]
  growth: -14.3% (active)
[5]
  growth: -43.9% (active)
[6]
  growth: -57.6% (active)
[7]
  growth: 10.4%

## O=C(O)c1ccc(P(=O)(O)O)c([N+](=O)[O-])c1
[1]
  growth: 102%
[2]
  growth: 96%
[3]
  growth: 98.2%
[4]
  growth: 99.3%
[5]
  growth: 113%
[6]
  growth: 111%
[7]
  growth: 105%

## c1ccc(CP(Cc2ccccc2)c2ccccc2)cc1
[1]
  growth: 96.2%
[2]
  growth: 75.5%
[3]
  growth: 105%
[4]
  growth: 96.7%
[5]
  growth: 100%
[6]
  growth: 101%
[7]
  growth: 103%

## Cc1ccc(-c2nc(/C=C3/C(=O)N(C)c4ccc(F)cc43)c3ccccn23)cc1
[1]
  growth: 99.9%
[2]
  growth: 111%
[3]
  growth: 105%
[4]
  growth: 78.6%
[5]
  growth: 89.3%
[6]
  growth: 104%
[7]
  growth: 101%

## CCOC(=O)c1ccoc1
[1]
  growth: 98.4%
[2]
  growth: 107%
[3]
  growth: 100%
[4]
  growth: 95.1%
[5]
  growth: 97.1%
[6]
  growth: 113%
[7]
  growth: 104%

## CC1CN(Cc2ccccc2)C(=O)NC1=O (centres undefined)
[1]
  growth: 103%
[2]
  growth: 110%
[3]
  growth: 110%
[4]
  growth: 94.8%
[5]
  growth: 106%
[6]
  growth: 110%
[7]
  growth: 113%

## COc1ccc(-c2nc3sccn3c2-c2nc3c([nH]2)C(=O)c2ccccc2C3=O)cc1
[1]
  growth: 112%
[2]
  growth: 95.9%
[3]
  growth: 101%
[4]
  growth: 83.8%
[5]
  growth: 91%
[6]
  growth: 95.7%
[7]
  growth: 103%

## COc1cc(/C=N/NC(=O)c2ccccc2Nc2ccnc(C(F)(F)F)c2)ccc1O
[1]
  growth: 116%
[2]
  growth: 106%
[3]
  growth: 104%
[4]
  growth: 86.8%
[5]
  growth: 102%
[6]
  growth: 123%
[7]
  growth: 114%

## Cc1ccc(-c2n[nH]c(=O)c3noc(-c4ccc(C)cc4)c23)cc1
[1]
  growth: 38.3%
[2]
  growth: -13.3% (active)
[3]
  growth: 28%
[4]
  growth: 20.2%
[5]
  growth: 32.2%
[6]
  growth: 70.3%
[7]
  growth: 35.9%

## COc1ccc2c(c1)O/C(=C\c1ccc([N+](=O)[O-])s1)C2=O
[1]
  growth: 7.31% (active)
[2]
  growth: 51.7%
[3]
  growth: -56.3% (active)
[4]
  growth: 21.4%
[5]
  growth: -23.4% (active)
[6]
  growth: 11.9%
[7]
  growth: 5.98% (active)

## N#CSCC1CC(O)(c2ccccc2)CC(c2ccc(Cl)cc2)O1 (centres undefined)
[1]
  growth: -11.5% (active)
[2]
  growth: 3.01% (active)
[3]
  growth: -53.5% (active)
[4]
  growth: 14.7%
[5]
  growth: 10.1%
[6]
  growth: 94.9%
[7]
  growth: 22.3%
